Measured values from the supplement of paper PMC4840960.
Counter-ions that a name gives are not always drawn.

What follows are molecules tested on E18 rat cortical neuron-glia co-culture (assay: myelination (MBP fiber length per Olig2+ nucleus), % of 1 µM DAPT response (DMSO = 0) (% of DAPT); higher = more myelination, active = 50 or more). Details: 5 µM; treatment time: 8 days (DIV5-DIV13).
Method in brief: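 Myelination, expressed as continuous straight MBP fiber length per Olig2+ nucleus, was normalised to 0.1 % DMSO as 0 and a 1 µM positive control as 100. The cultures were primary E18 rat cortical co-cultures dissociated with papain and plated at 20,000 cells/well on poly-d-lysine/laminin-coated 96-well plates. They received library compounds at 1 or 5 µM in myelination medium between DIV5 and DIV13. Analysis covered four 10X fields per well in duplicate wells after 4 % paraformaldehyde fixation and immunostaining for MBP and Olig2 with DAPI.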

Compound	myelination
CCOc1cc(N)c(Cl)cc1C(=O)NCC1CN(Cc2ccc(F)cc2)CCO1 (centres undefined) [Mosapride]	-56.5 (inactive)
Cc1cnc(NC(=O)C2=C(O)c3ccccc3S(=O)(=O)N2C)s1 [Meloxicam]	3.06 (inactive)
Cc1cn([C@H]2C=C[C@@H](CO)O2)c(=O)[nH]c1=O [Stavudine]	-8.63 (inactive)
Cc1cccc(C)c1OCC(C)N (centres undefined) [Mexiletine]	8.07 (inactive)
Cc1nc(=O)c2cc(CN(C)c3ccc(C(=O)N[C@@H](CCC(=O)O)C(=O)O)s3)ccc2[nH]1 [Raltitrexed]	591 (active)
O=C(c1ccccc1)c1ccc2n1CCC2C(=O)O (centres undefined) [Ketorolac]	2.63 (inactive)
CC(N/C(=N\C#N)Nc1ccncc1)C(C)(C)C (centres undefined) [Pinacidil]	-19.7 (inactive)
NS(=O)(=O)c1cc2c(cc1Cl)NCNS2(=O)=O [Hydrochlorothiazide]	-12.5 (inactive)
C[C@]12C=CC(=O)C=C1CC[C@@H]1[C@@H]2C(=O)C[C@@]2(C)[C@H]1CC[C@]2(O)C(=O)CO [Prednisone]	-10.1 (inactive)
CC(C)c1nc(CN(C)C(=O)N[C@H](C(=O)N[C@@H](Cc2ccccc2)C[C@H](O)[C@H](Cc2ccccc2)NC(=O)OCc2cncs2)C(C)C)cs1 [Ritonavir]	-13.2 (inactive)
Nc1c2c(nc3c1CCC3)CCCC2 [Amiridine]	-17.6 (inactive)
O=C(O)/C=C/c1ccc(Cn2ccnc2)cc1 [Ozagrel]	-0.768 (inactive)
CC(C(=O)O)c1ccc(CC2CCCC2=O)cc1 (centres undefined) [loxoprofen]	-10.6 (inactive)
COc1cc2c(cc1OC)C(=O)C(CC1CCN(Cc3ccccc3)CC1)C2 (centres undefined) [Donepezil]	-26.1 (inactive)
CC(Oc1c(Cl)cccc1Cl)C1=NCCN1 (centres undefined) [lofexidine]	2.57 (inactive)
CN(C)c1ccc(O)c2c1C[C@H]1C[C@H]3[C@H](N(C)C)C(O)=C(C(N)=O)C(=O)[C@@]3(O)C(O)=C1C2=O [Minocycline]	-5.86 (inactive)
CNCCCCOc1ccccc1Cc1ccccc1 [Bifemelane]	-28.5 (inactive)

Compound	myelination
O=S(=O)(O)CCS [Mesna]	-6.97 (inactive)
COc1ccc2[nH]c([S+]([O-])Cc3ncc(C)c(OC)c3C)nc2c1 (centres undefined) [Omeprazole]	-4.44 (inactive)
Nc1ncnc2c1ncn2[C@@H]1O[C@H](CO)[C@@H](O)[C@@H]1O [Vidarabine]	24.3 (inactive)
Cc1cc2c(s1)Nc1ccccc1N=C2N1CCN(C)CC1 [Olanzapine]	-13.5 (inactive)
Cn1ccnc1S [Methimazole]	-15.9 (inactive)
CC(C)NCC(O)COc1ccc(CCOCC2CC2)cc1 (centres undefined) [Betaxolol]	-10.5 (inactive)
Cc1ccnc2c1NC(=O)c1cccnc1N2C1CC1 [Nevirapine]	-6.68 (inactive)
CCC(C)n1ncn(-c2ccc(N3CCN(c4ccc(OCC5COC(Cn6cncn6)(c6ccc(Cl)cc6Cl)O5)cc4)CC3)cc2)c1=O (centres undefined) [Itraconazole]	-72.2 (inactive)
NC(Cc1cc(I)c(Oc2cc(I)c(O)c(I)c2)c(I)c1)C(=O)O (centres undefined) [Thyroxine]	32 (inactive)
CCN(CC)CC#CCOC(=O)C(O)(c1ccccc1)C1CCCCC1 (centres undefined) [Oxybutynin]	-5.69 (inactive)
CN(C)[C@@H]1C(O)=C(C(N)=O)C(=O)[C@@]2(O)C(O)=C3C(=O)c4c(O)ccc(Cl)c4[C@@H](O)[C@H]3C[C@@H]12 [Demeclocycline]	-12.1 (inactive)
CN(CCOc1ccc(NS(C)(=O)=O)cc1)CCc1ccc(NS(C)(=O)=O)cc1 [Dofetilide]	-13.2 (inactive)
COc1ccc(C2CNC(=O)C2)cc1OC1CCCC1 (centres undefined) [Rolipram]	-53.6 (inactive)
CN(C)CCOC(c1ccccc1)c1ccccc1 [Diphenhydramine]	-17.4 (inactive)
Clc1cccc(Cl)c1NC1=NCCN1 [Clonidine hydrochloride]	-5.88 (inactive)
CC(=O)O[C@H]1C[C@@H]2CC[C@@H]3[C@H](CC[C@@]4(C)[C@H]3C[C@H]([N+]3(C)CCCCC3)[C@@H]4OC(C)=O)[C@@]2(C)C[C@@H]1N1CCCCC1 [Vecuronium Bromide]	-9.35 (inactive)
COc1ccnc(C[S+]([O-])c2nc3cc(OC(F)F)ccc3[nH]2)c1OC (centres undefined) [Pantoprazole]	1.97 (inactive)
